In the library only some 0.92% were active in any assay of this set; here they are far more common.
L3MBTL1 block: L3MBTL1 (human) inhibition | Q9Y468 | AlphaScreen L3MBTL1–H3K9me1 peptide binding | Potency, µM (series often up to 57.1 µM), inactives show top-dose activity, negative = inhibition, actives largely listed as inhibitors | 0.66% of 230,000 active | AID 485360; further: nearly all actives have a fitted effect of over 60% in size
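AlphaScreen proximity signal between nickel-chelate acceptor and streptavidin donor beads (final 10 ug/mL) reports binding of 50 nM L3MBTL1 to 75 nM biotin-H3 K9me1 peptide; complex incubated with compounds 30 min at room temperature; cefsulodin titration as control.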
RECQ1 helicase: inhibitors of human RECQ1 DNA helicase | RECQ1 DNA unwinding, red fluorescence kinetic read | Potency, µM (series often up to 57.3 µM), for the others: top-dose activity, negative = inhibition, actives largely listed as inhibitors | P46063 | 0.54% of 240,000 active;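 further: plate controls were vehicle for no effect and no enzyme for full effect; nearly all actives have a fitted effect of over 30% in size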
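RECQ1T1 50 nM; forked duplex (20 bp + 30-nt ss tails) 200 nM, ATP 2 mM final; pH 8.0, 2 mM MgCl2, 2.5 ug/ml poly(dI-dC); 15 min compound preincubation; discontinuous kinetic read over 2 h at RT.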
BLM helicase inh: inhibitors of human Bloom syndrome helicase BLM | P54132 | recombinant BLM DNA unwinding, fluorescence dequenching | Potency, µM (titrated, usually from 56.1 µM), for the others: top-dose activity change, negative = inhibition, actives largely listed as inhibitors | 0.2% of 350,000 active | AID 2528;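 further: plate controls were vehicle for no effect and no enzyme for full effect; nearly all actives have a fitted effect of over 35% in size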
APE1 inh: APE1 (human) endonuclease inhibition. P27695. recombinant APE1, TAMRA/BHQ-2 abasic DNA cleavage fluorescence. Potency, µM (titrated, usually from 65.8 µM), inactives show top-dose activity change, negative = inhibition, actives largely listed as inhibitors. 0.35% of 350,000 active;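 further: plate controls were vehicle for no effect and reference inhibitor for full effect; nearly all actives have a fitted effect of over 55% in size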
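APE1 at 0.75 nM preincubated 15 min at room temperature with compound. Reaction then started with 50 nM double-stranded THF-abasic substrate labelled with TAMRA/BHQ-2, and 525/598 nm fluorescence read kinetically. Activity taken as third-minus-first read difference, normalized to DMSO and NSC13755 controls.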
WRN helicase inh: inhibitors of human WRN helicase; Potency, µM (highest dose often 114 µM), for inactives: at the highest dose activity change, negative = inhibition, actives largely listed as inhibitors; Q14191; 0.46% of 360,000 active; AID 651768; WRN helicase unwinding, fluorescent forked duplex, kinetic; further: nearly all actives have a fitted effect of over 55% in size
Target sequence (Q14191 whole entry, looked up): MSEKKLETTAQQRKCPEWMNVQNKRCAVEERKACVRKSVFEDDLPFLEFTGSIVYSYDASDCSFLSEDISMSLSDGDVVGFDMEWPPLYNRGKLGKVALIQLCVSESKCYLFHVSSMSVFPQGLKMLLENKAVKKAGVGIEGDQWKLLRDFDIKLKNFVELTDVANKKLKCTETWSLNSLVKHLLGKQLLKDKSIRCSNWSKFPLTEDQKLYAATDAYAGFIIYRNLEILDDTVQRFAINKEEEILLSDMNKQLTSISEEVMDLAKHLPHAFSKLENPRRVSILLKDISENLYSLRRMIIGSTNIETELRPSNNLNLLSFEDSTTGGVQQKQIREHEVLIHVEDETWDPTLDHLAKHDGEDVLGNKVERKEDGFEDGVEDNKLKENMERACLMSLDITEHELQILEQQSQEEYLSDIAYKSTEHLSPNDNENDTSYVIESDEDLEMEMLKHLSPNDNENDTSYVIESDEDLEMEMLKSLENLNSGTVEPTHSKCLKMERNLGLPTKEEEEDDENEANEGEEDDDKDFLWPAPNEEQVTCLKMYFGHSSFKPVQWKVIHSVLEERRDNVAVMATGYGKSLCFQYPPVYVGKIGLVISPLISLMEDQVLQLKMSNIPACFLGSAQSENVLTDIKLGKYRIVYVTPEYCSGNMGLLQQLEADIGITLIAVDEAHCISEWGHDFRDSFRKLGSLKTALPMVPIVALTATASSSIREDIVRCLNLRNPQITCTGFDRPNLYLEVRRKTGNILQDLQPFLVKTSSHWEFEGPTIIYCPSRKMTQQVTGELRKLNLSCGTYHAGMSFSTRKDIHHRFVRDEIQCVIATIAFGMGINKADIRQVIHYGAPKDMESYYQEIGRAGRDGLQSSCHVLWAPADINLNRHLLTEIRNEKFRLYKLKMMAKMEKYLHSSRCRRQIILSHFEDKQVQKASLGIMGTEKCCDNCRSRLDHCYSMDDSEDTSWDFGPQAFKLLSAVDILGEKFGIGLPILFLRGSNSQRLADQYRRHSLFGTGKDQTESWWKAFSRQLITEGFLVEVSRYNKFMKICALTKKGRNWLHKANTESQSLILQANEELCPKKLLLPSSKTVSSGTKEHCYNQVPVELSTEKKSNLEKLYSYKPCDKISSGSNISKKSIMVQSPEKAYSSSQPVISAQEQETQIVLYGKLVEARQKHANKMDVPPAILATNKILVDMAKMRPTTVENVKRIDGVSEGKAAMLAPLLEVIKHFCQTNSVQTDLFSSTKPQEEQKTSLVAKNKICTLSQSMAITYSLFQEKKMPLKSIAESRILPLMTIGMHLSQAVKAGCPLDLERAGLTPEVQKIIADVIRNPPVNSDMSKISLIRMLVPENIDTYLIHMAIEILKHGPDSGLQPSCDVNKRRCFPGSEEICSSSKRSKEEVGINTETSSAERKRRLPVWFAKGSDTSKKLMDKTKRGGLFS
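Enzyme (20 nM final) and test compound sit together 15 min at room temperature before substrate addition. Substrate is a single-forked duplex oligonucleotide (100 nM) labelled with fluorophore and quencher, with 2 mM ATP; helicase unwinding raises red fluorescence, read kinetically.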
* marks the source's active call; other numbers are inactive results; i = inactive; ? = inconclusive; / = not tested or not shown; ! = a repeat was not active; [ ] = another dose, or the depositor's remark. The call rests on the fitted dose curve; in most records, active means well fitted curve in the direction sought with a large enough effect; inconclusive means small, poorly fitted or top-dose-only effect, or another doubt; inactive means no such curve, though single readings can be large; an effect the other way counts as inactive or inconclusive. Unless noted, on the % scale 0 is the no-effect control and ±100 the full control effect; potency means the concentration at half of the fitted maximal effect.

SMILES	L3MBTL1 block	RECQ1 helicase	BLM helicase inh	APE1 inh	WRN helicase inh
CC(C)[C@H](N)C(=O)N[C@@H](CCC(N)=O)C(=O)NCC(=O)N[C@@H](CCC(=O)O)C(=O)N[C@@H](CCC(=O)O)C(=O)N[C@@H](CO)C(=O)N[C@@H](CC(N)=O)C(=O)N[C@@H](CC(=O)O)C(=O)N[C@@H](CCCCN)C(=O)O	/	-10.4%	-0.3%	-5.3%	/
Nc1ccc(N=Nc2ccccc2)c2ccccc12	31.6µM*	-18.2%	-14.2%	56.3%	8.6%
O=C(N/N=C/c1cn(Cc2ccccc2)c2ccccc12)c1cc(O)cc(O)c1	/	/	-14.9%	15µM*	-18.7%[11.6 µM]
CCCCCCCCCCCCCCCC(=O)OC[C@H](O)[C@H]1OC(=O)C(O)=C1O	/	/	/	8.91µM*	/
CC(C)C(=O)NC(c1ccccc1)c1cc([N+](=O)[O-])c2cccnc2c1O (stereo unspecified)	10µM*	-5.9%	-11.7%	-4.6%	?
O=C(O)c1cc(=O)c2cc(Cl)ccc2[nH]1	/	-9.4%	-1.2%	-0.2%	/
CCn1c2ccccc2c2cc(NC(=O)COC(=O)c3ccc(NC(=O)CC#N)cc3)ccc21	31.6µM*	/	/	-19.5%	?
CC1(C)C2CCC(C2)C1(C)N=C1OC(CCl)CS1 (stereo unspecified)	17.6%	0.9%	4.47µM*	-2.6%	-0.2%
NC(=O)C1CCN(c2nc(-c3ccc(N4CCCCC4)nc3)cs2)CC1	/	/	/	8.8%	/
O=C1c2c(O)cc(O)cc2O[C@H](c2ccc(O)c(O)c2)C1O (stereo partly specified)	/	14.1µM*	-5.1%	?	/
c1ccc2c3c(cc(N4CCOCC4)c2c1)OC1(N2CCOCC2)CCCCC1O3 (stereo unspecified)	28.2µM*	-9.1%	-1.8%	-0.6%	-9.0%
COc1cc([C@@H]2c3cc4c(cc3[C@@H](OC3OC5COC(C)OC5C(O)C3O)[C@H]3COC(=O)[C@H]23)OCO4)cc(OC)c1O (stereo partly specified)	/	-14.6%	/	-1.4%	/
CC[C@H](C)C(=O)O[C@H]1CCC=C2C=C[C@H](C)[C@H](CC[C@@H]3C[C@H](O)CC(=O)O3)C21 (stereo partly specified)	/	i	/	-1.9%	/
COc1ccc(O)c(/C=N/NC(=S)Nc2cccnc2)c1	11.2µM*	i	-3.7%	18.3%	-1.2%
O=C(CSc1ccccn1)Nc1ccc2ccccc2c1	6.6%	-6.3%	-6.0%	?	/
Cc1ccc(/C=C2\S/C(=N/S(=O)(=O)c3cccs3)NC2=O)cc1	-7.3%	3.4%	-10.1%	0.3%	50.1µM*
CCOc1ccc(C(=O)/C=C/Nc2ccc(S(=O)(=O)Nc3onc(C)c3C)cc2)cc1	-16.4%	2.4%	-15.4%	2.9%	-32.8%
O=[N+]([O-])O[C@@H]1CO[C@H]2[C@@H]1OC[C@@H]2O	/	/	/	-0.8%	/
CC(=O)OCC(=O)[C@@]1(OC(C)=O)[C@H](C)C[C@H]2[C@@H]3C[C@H](F)C4=CC(=O)C=C[C@@]4(C)[C@]3(F)[C@H](O)C[C@@]21C	/	-7.0%[25.9 µM]	1.4%[21.4 µM]	2.3%[21 µM]	/
O=C(O)CC[C@H](NC(=O)c1ccccc1C(=O)O)C(=O)O	/	-8.1%	/	-1.0%	/
COc1ccc2c(c1)-c1c(ssc1=S)C(C)(C)N2S(=O)(=O)c1ccc(C)cc1	?	-11.9%	-6.2%	-0.8%	5.3%
CCc1oc2ccccc2c1C(=O)c1cc(I)c(O)c(I)c1	/	/	-20.1%	/	/
CC(C)(C)n1ncc2c(=O)n(Cc3ccccc3-c3ccccc3)cnc21	/	/	/	-1.3%	/
O=C1C(=O)c2cccnc2-c2ncccc21	/	/	/	/	17.8µM*
CN(C)S(=O)(=O)c1cccc(NC(=S)N/N=C/c2ccc(O)c(O)c2O)c1	1.58µM*	-7.6%	-11.2%	?	28.2µM*
SMILES	L3MBTL1 block	RECQ1 helicase	BLM helicase inh	APE1 inh	WRN helicase inh
O=C1/C(=C/c2cccs2)SC(=S)N1NS(=O)(=O)c1ccccc1	-13.5%	10.6%	-7.5%	-4.6%	-13.7%
NC(=O)[C@@H]1CCCN1C(=O)C(Cc1cnc[nH]1)NC(=O)C1CCC(=O)N1 (stereo partly specified)	/	-0.4%	-1.4%	-2.2%	/
COc1ccc(CCNC(=O)CSc2nc3ccccc3nc2Cc2ccc(C)cc2)cc1OC	/	/	-11.4%	/	/
COc1ccc2c(c1)-c1c(sn(-c3ccccc3)c1=S)C(C)(C)N2	31.6µM*	-8.8%	-14.1%	-1.2%	-12.2%
CCOc1ccc(CCNC(=O)CSc2nnnn2-c2ccccc2Cl)cc1OCC	/	/	-5.6%	/	/
CCCCn1c(O)c(/C=C/C=C/C=Nc2ccccc2)sc1=S	-16.5%	31.6µM*	-25.1%	-4.6%	-21.1%
CN(C1=C(NC(=O)c2ccc(Cl)cc2)C(=O)c2ccccc2C1=O)c1ccccc1	7.94µM*	-3.7%	-3.9%	1.9%	-0.4%
ClCC1CSC(=NC23CC4CC(CC(C4)C2)C3)O1 (stereo unspecified)	-12.8%	11.9%	-4.7%	1.6%	-12.3%
CC(=O)N[C@@H](CC(=O)O)C(=O)N[C@@H](CCC(=O)O)C(=O)O	/	?	-1.5%	3.55µM*!	/
CCc1ccc(OCC(=O)N(Cc2ccc(C(C)C)cc2)C2CCS(=O)(=O)C2)cc1 (stereo unspecified)	/	/	-10.2%	/	/
CC[C@@H](CO)NCCN[C@@H](CC)CO	/	/	/	12.1%[21 µM]	/
CCN1CCN(Cc2ccc(NC(=O)c3ccc(C)c(NC(=O)c4ccno4)c3)cc2C(F)(F)F)CC1	/	i	0.0%	-2.0%	-2.2%
Cc1ccc(C)c(NC(=O)c2ccccc2O)c1	2.3%	-1.7%	-2.0%	9.9%	56.2µM*
CC1=NN(c2nc3ccccc3[nH]2)C(=O)/C1=C/N(C)C	/	-6.0%	-2.6%	-4.9%	2.1%
CC(C)C[C@H](NC(=O)[C@@H]1CCCN1C(=O)[C@H](CO)NC(=O)[C@H](Cc1ccccc1)NC(=O)CNC(=O)[C@@H]1CCCN1C(=O)[C@@H]1CCCN1C(=O)[C@@H](N)CCCN=C(N)N)C(=O)O	/	-3.9%	-0.3%	0.501µM*	/
CC(C)c1cc(C(C)C)c(S(=O)(=O)Nc2cccc3cccnc23)c(C(C)C)c1	/	i	-9.0%	-3.7%	/
O=C1C=C(NCc2ccc(Cl)cc2)CC(c2ccco2)C1 (stereo unspecified)	-13.3%	-5.9%	-8.3%	-5.0%	-14.5%
COc1cc2c3cc1Oc1c(OC)c(OC)cc4c1[C@@H](Cc1ccc(OC(=O)c5ccc([N+](=O)[O-])cc5)c(c1)Oc1ccc(cc1)C[C@@H]3N(C)CC2)N(C)CC4	/	25.5%	52.3%	-2.3%	/
O=C(Nc1cccc([N+](=O)[O-])c1)c1cc2ccccc2cc1O	?	-22.1%	-27.1%	28.2µM*	-22.3%
COc1cc(/C=C2\SC(=S)N(Nc3ccccc3)C2=O)ccc1O	?	-2.3%	-28.5%	6.1%	15.8µM*
CN(/N=C/c1ccc(N(C)C)cc1)C1=NS(=O)(=O)c2ccccc21	/	/	34.9%	23.8µM*	72.5%

Source: PubChem BioAssay (National Center for Advancing Translational Sciences (NCATS))
